# Source: PubChem BioAssay
# “And” between values parts separate entries of the source, which are not always exact repeats. Identical values can stand only once. Inconclusive results are not listed. The source made the active and inactive calls.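 The calls were made as follows, unless noted: active = normalized viability below 100% at a tested concentration; inactive = the rest.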
# Tests used:
# [1] = viability loss in pontine glioma line – cell-based, SU-DIPG-XXV, MIPE5.0, CellTiter-Glo, qHTS, dose response (AID 1347065; cut-off not given, nearly all actives have AC50 up to about 26 µM;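 also: cells exposed to compound for 48 hours before ATP readout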); details: CellTiter-Glo ATP luminescence
# [2] = SU-DIPG-XXV glioma cell viability, MIPE5.0 library, qHTS (AID 1347068; cut-off not given, nearly all actives have IC50 up to about 30 µM)
# [3] = SU-DIPG-VI glioma cell viability, MIPE4.0 library, CellTiter-Glo luminescence, qHTS (AID 1347066; cut-off not given, nearly all actives have AC50 up to about 30 µM;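 also: cells exposed to compound for 48 hours before readout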); details: CellTiter-Glo ATP luminescence
# [4] = JHH-DIPG-1 glioma cell viability, MIPE5.0 library, CellTiter-Glo luminescence, qHTS (AID 1347067; cut-off not given, nearly all actives have AC50 up to about 26 µM;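 also: cells exposed to compound for 48 hours before readout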); details: JHH-DIPG-1 glioma viability, CellTiter-Glo ATP luminescence
# [5] = sensitizers of A549 cells to miR-34 induction, primary screen, imaging, A549 dox-inducible miR-34, nuclei and caspase counts (AID 1347080;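 active = compounds whose cell count with miR-34 switched on is under 0.7 times the count with it off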); details: A549 miR-34 inducible, Hoechst nuclei count, 48 h
# [6] = survival rescue of mitochondrial mutant cells in low glucose, primary screen, MELAS cybrids, Rieske KO mouse fibroblasts, CellTiter-Glo (AID 1508586;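 active = mean z-score across replicates of 1.96 or higher in either the MELAS or the Rieske mutant cell line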;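 also: z relative to plate mean and SD of compound and empty wells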)
# [7] = liver-stage malaria parasite growth inhibition, primary screen, cell-based, HepG2, luciferase luminescence, HepG2 viability (AID 624349; in the data active = parasite load remaining mostly below about 12%, no sharp cut-off; inactive = mostly above about 10%;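 also: 100% = mean of DMSO negative control wells on the same plate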); details: P. berghei liver stage in HepG2, luciferase luminescence, concentration not given here; parasite load remaining: stronger effect = lower value; viability: measured here: HepG2 viability without parasites
# [8] = modifiers of HSF1 nuclear foci, imaging, Selleck Cancer Library (AID 1347162; in the data active = plate-normalised HSF1 focus index below about 0.46); details: human cells, at 10 µM; SSMD: measured here: HSF1 foci SSMD mean; cell count: measured here: cell number; plate-normalised HSF1 focus index: stronger effect = lower value
# [9] = molecular target: NAD(+) hydrolase SARM1 (Homo sapiens) (UniProt Q6SZW1); test: SARM1 TIR NADase inhibitors, cell lysate, NAD-Glo luminescence (AID 1508614;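 active = compound whose remaining NAD level is above about 45 nM, limit read from the data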;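 also: higher remaining NAD means stronger inhibition of SARM1 NADase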); details: SAM-TIR HEK293T lysate NADase, at 1 µM, stronger effect = higher value
# [10] = kinase inhibitors against Plasmodium liver-stage infection, cell-based, known kinase inhibitor set, luminescence, hepatoma host viability (AID 624392; call rule not given here;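 also: infected cells incubated roughly two days before readout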); details: Plasmodium liver stage in hepatoma cells, luciferase luminescence, concentration not given here; liver cell % of control: measured here: host liver cell viability; parasite % of control: stronger effect = lower value
# [11] = ovarian cancer cell viability with rucaparib, profiling panel, oncology-focused library, rucaparib conditional (AID 1508598); details: patient-derived ovarian cancer cells, CellTiter-Glo viability, 144 h, stronger effect = lower value
# [12] = stronger effect = lower value, cell number ratio, induced over uninduced
# [13] = measured here: relative caspase fold change +Dox/-Dox
# [14] = measured here: total cells with miR-34 induction, stronger effect = lower value
# [15] = measured here: total cells without miR-34 induction
# [16] = MELAS cybrid survival, CellTiter-Glo 48 h, stronger effect = higher value
# [17] = Rieske KO mouse fibroblast survival, CellTiter-Glo 72 h
# Chain of NAD(+) hydrolase SARM1 (Homo sapiens) (Q6SZW1 whole entry, looked up): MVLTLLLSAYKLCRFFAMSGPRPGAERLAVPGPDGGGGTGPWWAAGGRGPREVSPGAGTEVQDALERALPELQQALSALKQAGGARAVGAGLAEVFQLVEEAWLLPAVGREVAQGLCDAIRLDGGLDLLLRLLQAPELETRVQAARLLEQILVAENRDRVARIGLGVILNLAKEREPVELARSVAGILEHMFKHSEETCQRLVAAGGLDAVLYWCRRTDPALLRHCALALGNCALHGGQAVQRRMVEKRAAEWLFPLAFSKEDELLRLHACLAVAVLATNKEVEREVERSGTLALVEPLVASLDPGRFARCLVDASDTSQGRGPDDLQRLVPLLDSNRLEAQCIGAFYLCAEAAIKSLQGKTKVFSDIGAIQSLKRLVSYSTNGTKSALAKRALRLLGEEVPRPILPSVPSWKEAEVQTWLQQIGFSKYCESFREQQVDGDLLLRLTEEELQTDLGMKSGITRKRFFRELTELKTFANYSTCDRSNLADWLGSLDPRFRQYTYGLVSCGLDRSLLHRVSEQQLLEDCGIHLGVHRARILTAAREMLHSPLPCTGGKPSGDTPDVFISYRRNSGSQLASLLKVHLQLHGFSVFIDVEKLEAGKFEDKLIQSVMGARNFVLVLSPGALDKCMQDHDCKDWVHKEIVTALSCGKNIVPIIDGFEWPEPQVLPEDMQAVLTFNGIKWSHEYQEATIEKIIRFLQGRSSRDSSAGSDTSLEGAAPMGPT
compound,measurement,setting,value
C[C@H](NC(=O)c1c(N)nn2cccnc12)c1cc2cccc(C#Cc3cnn(C)c3)c2c(=O)n1-c1ccccc1,AC50,[1],12.9 µM (active)
same,outcome,[2],inactive
COc1ccccc1C(=O)Nc1cc2c(cc1N1CCCCC1)n(C)c(=O)n2C,AC50,[1],18.6 µM (active)
same,outcome,[2],inactive
Cc1nc(-c2cccnc2)sc1C(=O)Nc1ccccc1-c1cn2c(CN3CCOCC3)csc2n1,outcome,[1],inactive
same,outcome,[2],inactive
O=C(Nc1cccc(Br)c1)c1cccc(S(=O)(=O)N2CCCCCC2)c1,outcome,[3],inactive
COCCOc1ccc(N2CCN(CCn3ncc4c3nc(N)n3nc(-c5ccco5)nc43)CC2)cc1,outcome,[4],inactive
same,outcome,[2],inactive
Cc1cccc(CC(=O)N2CCc3c2ccc(-c2cn(C)c4ncnc(N)c24)c3F)n1,AC50,[1],10.5 µM (active)
same,fold change,[5]; [12],1.38 (inactive)
same,fold change,[5]; [13],0.997
same,cell count,[5]; [14],7830
same,cell count,[5]; [15],5660
same,z-score,[6]; [16],-0.412 (inactive)
same,z-score,[6]; [17],-0.298
COc1ccc2c(c1)C(c1ccc(F)cc1)=C(CN1CCCC1)CO2,outcome,[4],inactive
same,outcome,[2],inactive
CC(C)(C)S(=O)(=O)c1ccc2nccc(Nc3n[nH]c4ccc(F)cc34)c2c1,outcome,[2],inactive
O=c1[nH]nc2c3c(cccc13)NC(CN1Cc3ccccc3C1)=N2,outcome,[2],inactive
NC(=O)c1ccc2nc(-c3ccc(Oc4ccc(Cl)cc4)cc3)[nH]c2c1,parasite load remaining,[7],38.6% (inactive)
same,viability,[7],91.3%
same,outcome,[3],inactive
same,outcome,[2],inactive
same,SSMD,[8],0.89
same,cell count,[8],6720
same,plate-normalised HSF1 focus index,[8],1.06 (inactive)
CC(C)OC(=O)CCC/C=C\C[C@@H]1[C@@H](/C=C/[C@@H](O)COc2cccc(C(F)(F)F)c2)[C@H](O)C[C@@H]1O,AC50,[3],23.5 µM (active)
same,remaining NAD,[9],10 nM (inactive)
Cn1cc(-c2ccc(-c3cncc(Cl)c3N3CCC4(CCNC4=O)CC3)cc2)cn1,outcome,[4],inactive
same,outcome,[2],inactive
CC(C)C(=O)Nc1ncc(-c2cc(C(F)F)nn2-c2c(Cl)cccc2Cl)s1,liver cell % of control,[10],78% and 87.1% and 89.1%
same,parasite % of control,[10],2.64% (inactive) and 20.3% (inactive) and 36.7% (inactive)
same,outcome,[3],inactive
Cc1ccc2cc(-c3c(C)ccc(C(=O)c4c(-c5ccccc5)n(C)n(-c5ccccc5)c4=O)c3N)ccc2n1,outcome,[4],inactive
same,outcome,[2],inactive
S=C(NCc1ccc2c(c1)OCO2)N1CCN(c2ncnc3c2oc2ccccc23)CC1,liver cell % of control,[10],79.8% and 74.8% and 83.5%
same,parasite % of control,[10],3.34% (inactive) and 4.31% (inactive) and 22.8% (inactive)
same,AC50,[1],18.6 µM (active)
same,fold change,[5]; [12],0.868 (inactive)
same,fold change,[5]; [13],1.07
same,cell count,[5]; [14],3980
same,cell count,[5]; [15],4580
same,SSMD,[8],2.08
same,cell count,[8],7510
same,plate-normalised HSF1 focus index,[8],1.08 (inactive)
same,z-score,[6]; [16],-0.551 (inactive)
same,z-score,[6]; [17],0.864
same,viability,"[11]; at 0.000305 µM, OCI-C5x cells, with rucaparib 10 µM, 100% = cells with rucaparib alone",112% (inactive)
same,viability,"[11]; at 0.000305 µM, OCI-C5x cells, without rucaparib",101% (inactive)
same,viability,"[11]; at 0.000305 µM, OCI-P5x cells, with rucaparib 20 µM, 100% = cells with rucaparib alone",89.7% (active)
same,viability,"[11]; at 0.000305 µM, OCI-P5x cells, without rucaparib",92.1% (active)
same,viability,"[11]; at 0.00122 µM, OCI-C5x cells, with rucaparib 10 µM, 100% = cells with rucaparib alone",117% (inactive)
same,viability,"[11]; at 0.00122 µM, OCI-C5x cells, without rucaparib",100% (inactive)
same,viability,"[11]; at 0.00122 µM, OCI-P5x cells, with rucaparib 20 µM, 100% = cells with rucaparib alone",96.6% (active)
same,viability,"[11]; at 0.00122 µM, OCI-P5x cells, without rucaparib",98.2% (active)
same,viability,"[11]; at 0.00488 µM, OCI-C5x cells, with rucaparib 10 µM, 100% = cells with rucaparib alone",109% (inactive)
same,viability,"[11]; at 0.00488 µM, OCI-C5x cells, without rucaparib",104% (inactive)
same,viability,"[11]; at 0.00488 µM, OCI-P5x cells, with rucaparib 20 µM, 100% = cells with rucaparib alone",97.2% (active)
same,viability,"[11]; at 0.00488 µM, OCI-P5x cells, without rucaparib",95.2% (active)
same,viability,"[11]; at 0.0195 µM, OCI-C5x cells, with rucaparib 10 µM, 100% = cells with rucaparib alone",105% (inactive)
same,viability,"[11]; at 0.0195 µM, OCI-C5x cells, without rucaparib",98.9% (active)
same,viability,"[11]; at 0.0195 µM, OCI-P5x cells, with rucaparib 20 µM, 100% = cells with rucaparib alone",109% (inactive)
same,viability,"[11]; at 0.0195 µM, OCI-P5x cells, without rucaparib",105% (inactive)
same,viability,"[11]; at 0.0781 µM, OCI-C5x cells, with rucaparib 10 µM, 100% = cells with rucaparib alone",115% (inactive)
same,viability,"[11]; at 0.0781 µM, OCI-C5x cells, without rucaparib",111% (inactive)
same,viability,"[11]; at 0.0781 µM, OCI-P5x cells, with rucaparib 20 µM, 100% = cells with rucaparib alone",110% (inactive)
same,viability,"[11]; at 0.0781 µM, OCI-P5x cells, without rucaparib",101% (inactive)
same,viability,"[11]; at 0.313 µM, OCI-C5x cells, with rucaparib 10 µM, 100% = cells with rucaparib alone",110% (inactive)
same,viability,"[11]; at 0.313 µM, OCI-C5x cells, without rucaparib",111% (inactive)
same,viability,"[11]; at 0.313 µM, OCI-P5x cells, with rucaparib 20 µM, 100% = cells with rucaparib alone",105% (inactive)
same,viability,"[11]; at 0.313 µM, OCI-P5x cells, without rucaparib",104% (inactive)
same,viability,"[11]; at 1.25 µM, OCI-C5x cells, with rucaparib 10 µM, 100% = cells with rucaparib alone",118% (inactive)
same,viability,"[11]; at 1.25 µM, OCI-C5x cells, without rucaparib",107% (inactive)
same,viability,"[11]; at 1.25 µM, OCI-P5x cells, with rucaparib 20 µM, 100% = cells with rucaparib alone",103% (inactive)
same,viability,"[11]; at 1.25 µM, OCI-P5x cells, without rucaparib",103% (inactive)
same,viability,"[11]; at 5 µM, OCI-C5x cells, with rucaparib 10 µM, 100% = cells with rucaparib alone",128% (inactive)
same,viability,"[11]; at 5 µM, OCI-C5x cells, without rucaparib",129% (inactive)
same,viability,"[11]; at 5 µM, OCI-P5x cells, with rucaparib 20 µM, 100% = cells with rucaparib alone",101% (inactive)
same,viability,"[11]; at 5 µM, OCI-P5x cells, without rucaparib",101% (inactive)
Cc1csc(NC(=O)c2sc3nc4c(c(C(F)(F)F)c3c2N)CCC4)n1,outcome,[4],inactive
